The nature of assay [1]: NCI Yeast Anticancer Drug Screen. Data for the rad50 strain (AID 155).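 Further: 0% = growth of vehicle-only cultures of the same strain.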 Particulars: S. cerevisiae rad50 strain growth inhibition; at 50.0 µM; hits give high values. In outline: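 Inhibition values express reduced yeast growth in compound-treated cultures relative to vehicle-treated controls.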
Assay [2] is described as follows: NCI Yeast Anticancer Drug Screen. Data for the mec2-1 strain (AID 157). As to conditions: S. cerevisiae mec2-1 strain, at 50.0 µM, hits give high values. In outline: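 Compounds were applied to mec2-1 yeast cells. Their growth was then compared with that of vehicle-treated cultures to give growth inhibition.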
Assay [3] in a line: NCI Yeast Anticancer Drug Screen. Data for the sgs1 mgt1 strain (AID 161).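 Further: 0% = growth of cultures given vehicle only.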 Particulars: S. cerevisiae sgs1 mgt1 strain, at 50.0 µM, hits give high values. In outline: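 This yeast growth screen uses a strain with defined DNA-repair lesions; compound-treated growth is compared with vehicle-treated growth.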
The nature of assay [4]: NCI Yeast Anticancer Drug Screen. Data for the cln2 rad14 strain (AID 165).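 Further: 0% = growth equal to vehicle treated cultures.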 As to conditions: S. cerevisiae cln2 rad14 strain, at 50.0 µM, hits give high values. The method in brief:
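Strain: cln2 rad14 yeast, altered in cell cycle control and DNA damage repair. Read-out: growth inhibition vs vehicle.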

The nature of assay [5]: NCI Yeast Anticancer Drug Screen. Data for the bub3 strain (AID 167). As to conditions: S. cerevisiae bub3 mutant strain, at 50.0 µM, hits give high values. The method in brief: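 Steps: expose the mutant yeast strain to compound; grow alongside vehicle-treated cultures; measure growth; express inhibition against the vehicle cultures.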
A short description of assay [6]: NCI Yeast Anticancer Drug Screen. Data for the mlh1 rad18 strain (AID 175). Particulars: S. cerevisiae mlh1 rad18 strain growth inhibition; at 50.0 µM; hits give high values. In outline:
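A repair-deficient yeast strain is exposed to test compound, and growth is scored relative to vehicle-treated controls.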

Several values for one entry are separate records, joined by “and”; a condition that tells them apart may be missing. Identical values can stand only once. Compounds without any hit were thinned out: in the full panel of roughly 79,000, 15% have a hit. A number with no mark means an inactive call. Activity calls are given as the source filed them. No stated cut-off is given here; in the data, active means growth inhibition above about 70%; inactive means the rest.

For the compound `O=C(CC(=O)C(F)(F)C(F)(F)C(F)(F)F)c1ccco1.[Ni]`, the growth inhibition in assay [1] is 17.2%; in assay [2], 3.8%; in assay [3], 27.9%; in assay [4], -9.9%; in assay [5] it was 2%; in assay [6], 34.6%.
As for `CN(C)C(=O)Oc1c(Cl)cccc1Cl`, the growth inhibition is 28.4% in assay [1]; 24.4% in assay [2]; 5.65% in assay [3]; 10.5% in assay [4]; 36.8% in assay [5]; 14.1% in assay [6].
For the compound `CC[CH2][Sn]([CH2]CC)[CH2]CC.CC[CH2][Sn]([CH2]CC)[CH2]CC`, the growth inhibition is 99.2% (active) in assay [1]; 99.5% (active) in assay [2]; 99.5% (active) in assay [3]; 99.5% (active) in assay [4]; 98.6% (active) in assay [5]; 99.4% (active) in assay [6].
In the case of `CCOC(=O)C1=C(OC(OCC)C(CC)[Se]c2ccccc2)CCC1` (stereo not given), the growth inhibition in assay [1] was 50.4%; in assay [2] it was 10.6%; in assay [3] it was 40%; in assay [4], 22.4%; in assay [5], 22.7%; in assay [6], 39.9%.
Turning to `CNC(=O)Oc1ccccc1C(N)=O`, the growth inhibition was 10.4% in assay [1]; -1.8% in assay [2]; -14.8% in assay [3]; -46.8% in assay [4]; -4.55% in assay [5]; 7.3% in assay [6].
As for `CCCCCOP(=O)(OCCCCC)C(=O)Nc1ccc([N+](=O)[O-])cc1`, the growth inhibition is -12.9% in assay [1]; 4.85% in assay [2]; -5.25% in assay [3]; -3.2% in assay [4]; -1.8% in assay [5]; 10.9% in assay [6].
Take `CCCCC(CC)C(=O)NC(N)=O` (stereo not given): the growth inhibition in assay [1] was 6.7%; in assay [2], -20.1%; in assay [3] it was -5.35%; in assay [4], -22.4%; in assay [5], -12.2%; in assay [6], 4.1%.
Take `O=C(CCl)Oc1ccccc1Cl`: the growth inhibition in assay [1] was -19.5%; in assay [2] it was -5.4%; in assay [3], -31.1%; in assay [4] it was -42.9%; in assay [5], -23.9%; in assay [6], -31.6%.
Consider `COc1ccccc1CC(C)N` (stereo not given), for which the growth inhibition in assay [1] is 1.35%; in assay [2], -5.6%; in assay [3] it was 8.3%; in assay [4], 16%; in assay [5] it was 16.1%; in assay [6] it was 16.3%.
Turning to `N#CCCCCl`, the growth inhibition in assay [1] was 27.1%; in assay [2], 15.8%; in assay [3], 14.9%; in assay [4] it was 26.1%; in assay [5], 29.8%; in assay [6], 30.5%.
In the case of `NCCc1cc2c3c(c1)CCCN3CCC2`, the growth inhibition in assay [1] was 96.5% (active); in assay [2], 96.5% (active); in assay [3] it was 94.5% (active); in assay [4], 88.7% (active); in assay [5] it was 94.9% (active); in assay [6], 98.2% (active).
On to `CC(CC(C#N)(c1ccccc1)c1ccccc1)N1CCCCC1` (stereo not given), for which the growth inhibition in assay [1] is 27.6%; in assay [2], 14%; in assay [3] it was -22.9%; in assay [4], 12.1%; in assay [5], 33.5%; in assay [6] it was 27.4%.
As to `COc1ccc([N+](=O)[O-])cc1N=Cc1ccc(N(CCCl)CCCl)cc1C`, the growth inhibition was 43% in assay [1]; 13.3% in assay [2]; 52.2% in assay [3]; 18.6% in assay [4]; 3.5% in assay [5]; 17.1% in assay [6].
Regarding `CP1(=S)CC[C@H]2C3=C(CC[C@@H]21)CC(=O)CC3` (stereo not given in full), the growth inhibition in assay [1] was 14.4%; in assay [2], 14.6%; in assay [3], 11.3%; in assay [4] it was 52.9%; in assay [5] it was 2.9%; in assay [6], 16.9%.
On to `CC1(C)N=C(N)N=C(N)N1c1ccc(CCCCc2ccc(S(=O)(=O)F)c(Cl)c2)c(Cl)c1`, for which the growth inhibition was 99.2% (active) in assay [1]; 99.5% (active) in assay [2]; 99.4% (active) in assay [3]; 99.2% (active) in assay [4]; 99.3% (active) in assay [5]; 99.3% (active) in assay [6].
With `O=C(N/N=C/c1cc(Br)cc(Br)c1[O-])c1ccccc1O.O=C(N/N=C/c1cc(Br)cc(Br)c1[O-])c1ccccc1O.[Fe+2]`, the growth inhibition in assay [1] was 20.4%; in assay [2], 21.7%; in assay [3], 52%; in assay [4], -34.8%; in assay [5], 34.4%; in assay [6], 43.8%.
As for `C/C=C/CC1(C(C)C)C(=O)NC(=O)NC1=O`, the growth inhibition in assay [1] was 8.6% and 18.7%; in assay [2], 11.2% and 8%; in assay [3] it was -4.2% and 10.8%; in assay [4] it was 3.8% and 10.6%; in assay [5] it was -1.25% and 1.2%; in assay [6], -1.65% and 8.4%.
For `O=C(O)C(CSC(c1ccccc1)(c1ccccc1)c1ccccc1)N=Cc1cccs1` (stereo not given), the growth inhibition was -8% in assay [1]; -1.65% in assay [2]; -1.95% in assay [3]; -33.9% in assay [4]; 43.3% in assay [5]; -18.2% in assay [6].
For `CN(C)P(=O)(N(C)C)N(C)CO`, the growth inhibition in assay [1] was 6.35%; in assay [2], 6.05%; in assay [3], 25.4%; in assay [4], 7.35%; in assay [5], 18.2%; in assay [6], 4.6%.
Turning to `CC(N)CN.CC(N)CN.[Cl-].[O]=[Os+2]=[O]` (stereo not given), the growth inhibition in assay [1] is -31%; in assay [2], -13.4%; in assay [3] it was -16.6%; in assay [4], 2.05%; in assay [5], -16.1%; in assay [6] it was -13.6%.
